Active and inactive are the calls of the source. Calls come from the whole dose curve; as a rule, active = well fitted activation curve with a large enough effect in the repeat runs; inconclusive = weak or mixed curves; inactive = flat fitted curve, though single readings scatter.

The nature of the assay: A CellTox Green Cytotoxicity Assay to monitor cytotoxicity in HEK293 cells - 0 hour (AID 1224869). Note: nearly all actives have a fitted effect of over 50% in size. The following applies: CellTox Green fluorescence; series mostly up to 76.8 µM. From the text: National Center for Advancing Translational Sciences [NCATS]
NIH Chemical Genomics Center [NCGC]
U.S. Environmental Protection Agency [EPA]
National Institutes of Environmental Health Sciences [NIEHS]
National Toxicology Program [NTP]
Cell-based models are critical for drug discovery. Determining the natural cytotoxic effects resulting from test compounds is an essential research activity. A CellTox Green Cytotoxicity Assay to monitor cytotoxicity in real time of continues cell culture during 40 hours of the compound treatment was used to screen Tox21 10K library compounds in Hek293 cells. CellTox Green Cytotoxicity Assay is a nonlytic, homogeneous, biofluorescent method to measure cytotoxicity in cell culture after experimental manipulation. The assay system uses a proprietary asymmetric cyanine dye that is excluded from viable cells but preferentially stains the dead cell's DNA. […] Viable cells produce no appreciable increases in fluorescence. Therefore, the fluorescence signal produced by the binding interaction with dead cell DNA is proportional to cytotoxicity.
The mixture of Hek293 cell suspension and reagents were dispensed at 600cells/6 ul/well in 1536-well tissue culture treated black solid bottom plates using a Multidrop dispenser. After the assay plates were incubated at a 37 C/5% CO2 incubator for 5 hours, 23 nL of compounds dissolved in DMSO, positive and negative controls was transferred to the assay plate by a pintool work station. The plates were incubated at 37 C for 40 hours. The fluorescence intensity were measured at 0h, 8h, 16h, 24h, 32h and 40h time points using ViewLux plate reader during compound treatment.
`CC[C@H](O)C(C[C@H](C)N(C)C)(c1ccccc1)c1ccccc1`: the outcome was inactive.

Take `COC[C@@H](NC(C)=O)C(=O)NCc1ccccc1`: the result was inactive.

On to `O=C(Cl)CCl`, for which the outcome was inactive. Turning to `O=C/C=C/c1ccco1`, the outcome was inactive. To `CCN[C@@H](C)Cc1ccccc1` belongs “inactive”; to `CCCCCCCC(=O)Cl`, “inactive”. On to `COP(=O)(OC)O/C(C)=C/C(=O)N(C)C`, for which the call was inactive. With `CCc1cc(OC)c(C[C@H](C)N)cc1OC`, the call was inactive.

As for `Cc1ccc(S(=O)(=O)N[C@@H](CCCCN)C(=O)CCl)cc1`, the molecule was classed as inactive. The same measure for `CC1=C2[C@H]3OC(=O)[C@@H](C)[C@@H]3CC[C@@]2(C)C=CC1=O`: “inactive”. The same measure for `CCNc1nc(Cl)nc(NC(C)(C)C)n1`: “inactive”. The same measure for `C=C(Cl)CCl`: “inactive”; for `CCC1(c2ccccc2)C(=O)N(COC)C(=O)N(COC)C1=O`: “inactive”. Take `NCC1(CC(=O)O)CCCCC1`: the result was inactive.

Consider `CCNc1nc(NCC)nc(SC)n1`, for which the molecule was called inactive.

Turning to `O=CCCl`, the outcome was inactive. To `O=c1[nH]c2ccccc2n1C1CCNCC1` belongs “inactive”; to `CN(C)CCc1c[nH]c2cccc(OP(=O)(O)O)c12`, “inactive”; to `CC(Cc1ccccc1)NCCn1cnc2c1c(=O)n(C)c(=O)n2C` (stereo not given), “inactive”.

For `C#CC(C)(C)O`, the molecule was classed as inactive. The same measure for `CCOC(=O)c1ncn2c1CN(C)C(=O)c1c(I)cccc1-2`: “inactive”.

Regarding `ClC1=C(Cl)C2(Cl)C(CBr)CC1(Cl)C2(Cl)Cl` (stereo not given), the call was inactive. To `O=[N+]([O-])CCO` belongs “inactive”; to `C=CCc1cc(OC)c2c(c1)OCO2`, “inactive”; to `CC(C)N(Cc1ccccc1)C(=O)C(C)(C)C`, “inactive”.

Take `CCN[C@@H](C)Cc1cccc(C(F)(F)F)c1`: the result was inactive.

Regarding `CN(C)C1CCCCC1`, the molecule was called inactive. To `CCOC(=O)CCl` belongs “inactive”; to `CN1COCN(Cc2cnc(Cl)s2)/C1=N\[N+](=O)[O-]`, “inactive”; to `[P]#[In]`, “inactive”. To `CC(C)(C1CCC(O)CC1)C1CCC(O)CC1` (stereo not given) belongs “inactive”. To `CC(Cl)(Cl)Cl` belongs “inactive”; to `CCN(CC)C1CCCCC1`, “inactive”. Turning to `CCc1ccc(C2CCNCC2)cc1`, the outcome was inactive. The same measure for `O=c1[nH]c2ccccc2o1`: “inactive”. With `CCC(C)(C#N)N=NC(C)(C#N)CC` (stereo not given), the result was inactive. The same measure for `CC(C)[C@]12CC(=O)[C@H](C)[C@H]1C2`: “inactive”. Regarding `O=C(Cl)C(Cl)(Cl)Cl`, the call was inactive.

As for `CCCCS(=O)(=O)Cl`, the molecule was classed as inactive. In the case of `NCCOS(=O)(=O)O`, the molecule was called inactive.
